These results are taken from PubChem BioAssay AID1347131 (National Center for Advancing Translational Sciences (NCATS), 2019).

Molecules are shown by their SMILES. About 2,000 (0.49%) of roughly 410,000 compounds were called active. Another 8% or so got no clear call; they are omitted. Calls follow the shape of the full dose curve; tested in HEK293 reporter line. What follows is part of a selection rich in actives, with near analogues and random picks from the rest. A call without a number means that no potency is given here.
Potency is read from the fitted curve at half-maximal effect.

The nature of this assay: qHTS Assay for Foot and Mouth Disease Virus Antivirals: Primary Screen against the MLPCN compound library. Also: nearly all actives have a fitted effect of over 55% in size. Particulars: FMDV antiviral cell-based qHTS; series mostly up to 57.9 µM.
On to `O=S(=O)(c1cccs1)N1CCN(CCc2ccccc2)CC1`, for which the Potency result is “inactive”. The result for `Brc1ccc(-c2cn3ccccc3n2)cc1` reads 11.2 µM (active); that for `O=S(=O)(c1ccc(Cl)cc1)N1CCc2ccccc21`, “inactive”. Regarding `Cc1ccccc1CS(=O)(=O)c1ccc(C(=O)N2CCOCC2)cc1[N+](=O)[O-]`, the Potency result is “inactive”. `Cc1nc2c(-c3ccc(F)cc3)c(C)nn2c(C)c1CCC(=O)Nc1ccccc1`: the Potency result was “inactive”. For `COc1ccc(C(=O)NCC(=O)N2CCN(C(=O)c3ccco3)CC2)cc1[N+](=O)[O-]`, the Potency result was “inactive”. As for `COc1ccc2[nH]cc(CCNc3ccnc(-c4c(C)noc4C)n3)c2c1`, the Potency entry is “inactive”.

For `OCCCCCNc1ncnc2ccccc12`, the Potency result is “inactive”. `Cc1cccnc1NC(=O)c1cc2ccccc2oc1=O`: the Potency was 10 µM (active). Take `C=CC[C@@H](Cc1ccc(F)cc1)C(=O)OC[C@H]1CCCN1C(=O)[C@@H](CC=C)CC(=O)N(CCO)Cc1ccccc1`: the Potency result was “inactive”. `O=C(Nc1sc2c(c1C(=O)Nc1ccc(Cl)cc1)CCCC2)c1cccs1`: the Potency result is “inactive”.

Regarding `Cc1cccc(-n2nnnc2SCC(=O)NCC2CCCO2)c1` (centres undefined), the Potency entry was “inactive”.

With `COc1ccc(Cl)cc1NC(=O)CCCS(=O)(=O)c1nc(-c2ccc(OC)c(OC)c2)cc(C(F)(F)F)n1`, the Potency is 28.2 µM (active). On to `CCc1ccc(C(=O)C[n+]2cccc3cc(OC)ccc32)cc1`, for which the Potency was 8.91 µM (active).

Turning to `Cc1ccccc1-c1nc(CN2CCC(C(=O)NC3CCN(Cc4ccccc4)CC3)CC2)c(C)o1`, the Potency entry is “inactive”. As for `O=C1CN=C(c2ccc(Br)cc2)c2c(sc3c2CCCC3)N1CCN1CCCCC1`, the Potency result is “inactive”.

For the molecule `Cc1ccc(C)c(N2CCN(C(=O)c3cnn(-c4ccccc4Cl)c3C3CCN(C(=O)OC(C)(C)C)CC3)CC2)c1`, the Potency result was “inactive”. In the case of `CCC(=O)N(Cc1ccc2c(c1)OCO2)Cc1cc2cc(OC)ccc2[nH]c1=O`, the Potency entry was “inactive”. Turning to `CC(=O)Nc1scc(C)c1-c1nc2ccccc2s1`, the Potency entry is “inactive”. Regarding `COc1ccc(C(CC(=O)Nc2cc([N+](=O)[O-])ccc2OC)c2ccccc2)cc1` (centres undefined), the Potency entry was “inactive”. For `Cc1ccccc1Nc1sc(C(=O)c2ccccc2)c(N)c1S(C)(=O)=O`, the Potency result is “inactive”. In the case of `CS(=O)(=O)c1ccc(C(=O)Nc2cccc(-c3nc4ccccc4[nH]3)c2)cc1`, the Potency entry is “inactive”. On to `COc1cccc2cc(C(=O)Nc3cccc(C)n3)c(=O)oc12`, for which the Potency is 8.91 µM (active). `COc1ccccc1OCCNC(=O)c1cc(C2CC2)nc2c1cnn2C(C)C`: the Potency result was “inactive”. On to `CC(C)(C)C(=O)Nc1ccc(-c2nc3ccccc3s2)cc1`, for which the Potency result was “inactive”.

For the molecule `Nc1nc(CSc2n[nH]c(-c3ccccc3)n2)nc(Nc2ccccc2)n1`, the Potency is 25.1 µM (active). `O=C(COC(=O)/C=C/c1cccs1)Nc1ccc(Cl)cc1F`: the Potency entry was “inactive”.

For the molecule `COc1cccc(N2CCN(c3c4c(nc5nncn35)CCC4)CC2)c1`, the Potency is 14.1 µM (active). On to `c1csc(CNc2ccc3c(c2)OCCO3)c1`, for which the Potency entry was “inactive”. The result for `CCCCn1c(N)c(N(CCC(C)C)C(=O)c2ccc3c(c2)OCO3)c(=O)[nH]c1=O` reads “inactive”; that for `COc1ccccc1N1CCN(C(=O)c2ccccc2Oc2ccccc2)CC1`, “inactive”. With `Cc1ccc(S(=O)(=O)Cc2cc(F)c([N+](=O)[O-])cc2[N+](=O)[O-])cc1` the figure was 15.8 µM (active).

Consider `Cc1cc(C)cc(-n2ccnc2SCC(=O)Nc2ccccc2F)c1`, for which the Potency entry is “inactive”. With `N#C/C(=C/c1ccc(N2CCCCC2)o1)C(=O)NCCc1c[nH]c2ccccc12` the entry was “inactive”; with `Cc1ccc(-c2nnc(-c3ccccc3)c(N3CCOCC3)n2)cc1`, “inactive”. The result for `CCN1C(=O)CC(C(C)C)N(C2CCCC2)c2nc(Nc3ccc(C(=O)NC4CCN(C)CC4)cc3OC)ncc21` (centres undefined) reads “inactive”. Take `O=C(Nc1cccc(Cl)c1N1CCOCC1)c1cc([N+](=O)[O-])ccc1N1CCOCC1`: the Potency result was “inactive”. As for `Fc1ccccc1-c1csc(=Nc2cccnc2)n1CCCn1ccnc1`, the Potency entry was “inactive”.

In the case of `COc1cccc(/C=N/NC(=O)c2nc(-c3ccccc3)cc(-c3ccccc3)n2)c1`, the Potency result is “inactive”. With `COCC(C)n1c(C)cc(C(=O)COC(=O)c2cc(=O)[nH]c3ccccc23)c1C` (centres undefined) the entry was “inactive”; with `Brc1ccc(OCc2ccccc2)c(CNCc2ccncc2)c1`, 20 µM (active); with `Cc1cc(=O)[nH]c(N/N=C/C2=C(N3CCOCC3)C(=C\c3ccc(Cl)cc3)/CC2)n1`, “inactive”.

As to `CCCCCn1c(NC(=O)c2ccco2)c(C(=O)OCC)c2nc3ccccc3nc21`, the Potency result is “inactive”. In the case of `COc1ccc(CC(=O)Nc2nc(-c3ccc(OC)c(OC)c3)cs2)cc1OC`, the Potency result was “inactive”. Turning to `CCc1ccc(C2CC(c3cccc(OC)c3)n3nc(N)nc3N2)cc1` (centres undefined), the Potency entry is “inactive”. Turning to `Cc1ccc(C(=O)COC(=O)c2cc(Cl)ccc2O)cc1[N+](=O)[O-]`, the Potency entry was “inactive”. Take `c1ccc(C(=NNc2nc3ccccc3s2)c2ccccn2)cc1`: the Potency entry is “inactive”. With `O=C(Nc1ccc2c(c1)OCO2)c1cc(-c2ccc(Br)cc2)on1` the entry was “inactive”. Consider `CN(C)S(=O)(=O)N1CCc2ccc(NC(=O)c3ccc(C(F)(F)F)cc3)cc2C1`, for which the Potency entry was “inactive”. Take `Cc1ccc(C(=O)OCC(=O)Nc2ccc(C)c(S(=O)(=O)N3CCCCC3)c2)c(O)c1`: the Potency entry was “inactive”. Take `COc1ccc(Nc2nc(N)nc(CN3CCN(c4ccccn4)CC3)n2)cc1`: the Potency entry was “inactive”. Turning to `Cc1cccc(N2CCN(C(=O)CCS(=O)(=O)c3ccc4c(c3)oc(=O)n4C)CC2)c1C`, the Potency entry was “inactive”. With `CC(C)(C)NC(=O)NC(=O)CN1CCN(C(c2ccccc2)c2ccccc2)CC1` the entry was “inactive”; with `Cc1ccc(S(=O)(=O)N(C)C)cc1NC(=O)CSc1nc2ccccc2[nH]1`, “inactive”. Turning to `CCN(CC)c1ccc2cc(C(=O)NNC(=O)c3ccc(S(=O)(=O)N4CCCCC4)cc3)c(=O)oc2c1`, the Potency result is “inactive”. Turning to `COc1ccc(/C=C/C(=O)Nc2ccccc2)cc1S(=O)(=O)N1CCOCC1`, the Potency was 12.6 µM (active).

As for `CCOc1ccc(S(=O)(=O)N2CCN(C(=O)c3cc(C4CC4)nn3-c3ccccc3)CC2)cc1`, the Potency entry was “inactive”. With `O=C(Nc1ccc2c(c1)OCCO2)c1cccc2nc3ccccc3nc12`, the Potency result is “inactive”. With `O=C(CCCCCn1c(=O)[nH]c2ccccc2c1=O)N1CCN(Cc2ccc3c(c2)OCO3)CC1` the figure was 20 µM (active).

Regarding `COc1ccc(C(C)(O)c2nc(-c3ccncc3)cs2)cc1` (centres undefined), the Potency entry was “inactive”.

Regarding `CC(=O)c1cccc(NC(=O)CNC(=O)c2cc3ccccc3o2)c1`, the Potency result was “inactive”. On to `Cc1onc(-c2ccc3c(c2)OCO3)c1-c1ccc2[nH]ccc2c1`, for which the Potency entry was “inactive”. The result for `CCCNNC(=O)C(O)(c1ccccc1)c1ccccc1` reads “inactive”.

Take `Cc1ccc(-c2nc(CS(=O)CC(=O)N3CCN(c4ccc(F)cc4)CC3)c(C)o2)cc1` (centres undefined): the Potency entry was “inactive”.

As to `CCOc1cccc(C(=O)Nc2nnc(-c3ccco3)s2)c1`, the Potency was 11.2 µM (active). For `Cc1[nH]n(-c2ccc(F)cc2)c(=O)c1/C=N/c1sc2c(c1C#N)CCCC2`, the Potency entry was “inactive”. Take `CCOc1ncccc1C(=O)Nc1cc(S(=O)(=O)N(CC)CC)ccc1N1CCOCC1`: the Potency entry is “inactive”. As to `Cc1ccc(-c2ccc(=O)n(Cc3cc(C)ccc3C)n2)cc1`, the Potency entry is “inactive”.

Take `Cc1sc2ncnc(NCC(c3ccco3)N3CCCC3)c2c1C` (centres undefined): the Potency result was “inactive”. Take `O=C(Nc1cccc(C(F)(F)F)c1)c1ccc2c(c1)nnn2C1CCCC1`: the Potency is 12.6 µM (active). With `Cc1ccc2nc(NC(=O)CSc3nccn3Cc3ccc(F)cc3)sc2c1`, the Potency entry was “inactive”.

As for `Cc1nn(CC(C)C)c(Cl)c1C(=O)N(C)CC(=O)Nc1ccc(Cl)cc1`, the Potency result is “inactive”.

Turning to `O=C(/C=C/c1ccco1)N1CCN(C/C=C/c2ccccc2)CC1`, the Potency result is “inactive”. The result for `CC(=O)c1ccc(NC(=O)c2ccc(-c3nc(CSc4ccccc4)c(C)o3)cc2)cc1` reads “inactive”. With `Cc1nc2ccccc2c2oc(C(=O)N3CC(C)CC(C)C3)cc12` (centres undefined) the entry was “inactive”. In the case of `CCOc1cc(/C=N/Nc2cc(C)nc(-n3nc(C)cc3C)n2)ccc1O`, the Potency entry was “inactive”. Turning to `Cc1ccc(C(=O)Nc2ccccc2C(=O)O)cc1S(=O)(=O)Nc1ccccc1`, the Potency entry is “inactive”.

Take `Cc1ccc(C)c(N2CCN(C(=O)CCS(=O)(=O)c3ccc4c(c3)NC(=O)CO4)CC2)c1`: the Potency is 12.6 µM (active). On to `COc1ccc(-c2cccc([C@H]3[C@@H]4C=CC[C@@H](C)[C@@H]4C(=O)N3Cc3ccccc3)c2)cc1`, for which the Potency entry is “inactive”. For the molecule `COc1cc(NS(=O)(=O)c2cc(Br)cc3c2N(C(=O)C2CC2)CC3)cc(OC)c1`, the Potency was 12.6 µM (active). Consider `COc1ccccc1[C@]1(C)ON(c2ccccc2C(F)(F)F)C1=O`, for which the Potency is 14.1 µM (active). Regarding `COc1ccc(-c2noc(CCCC(=O)NC3CCCC3)n2)cc1`, the Potency result is “inactive”. The result for `CSc1ccccc1OCc1cc(C(=O)NCC(C)(C)N2CCOCC2)no1` reads “inactive”.

For `C=CCn1c(=O)c(C(=O)Nc2ncccc2C)c(O)c2ccccc21`, the Potency result was “inactive”.

Take `FC(F)(F)c1cc(-c2cccs2)nc(-n2cc(Br)cn2)n1`: the Potency entry is “inactive”. As to `O=C(/C=C/Nc1ccccc1F)c1ccc(Br)cc1`, the Potency was 12.6 µM (active). Take `COc1ccc(/C=N/NC(=S)Nc2cc(S(=O)(=O)N3CCOCC3)ccc2N2CCOCC2)cc1O`: the Potency result is “inactive”.

Turning to `COc1ccc(CNC(=O)Cn2c(=O)nc(-c3ccccc3)c3ccccc32)cc1OC`, the Potency is 20 µM (active).

For the molecule `CCOC(=O)c1sc2nc(CC(=O)OC)nc(N3CCN(c4ccc(OC)cc4)CC3)c2c1C`, the Potency entry was “inactive”.

`Cc1cccc(C(=O)O/N=C(\N)Cc2cccc3ccccc23)c1`: the Potency result was “inactive”. With `CCc1ccc(NC(=O)CSCc2nc(N)nc(Nc3ccccc3CC)n2)cc1`, the Potency entry was “inactive”.

Turning to `CCOc1ccc(N(Cc2cc3cc(C)ccc3[nH]c2=O)C(=O)c2cccc(Cl)c2)cc1`, the Potency result is “inactive”. Consider `COc1cc(/C=C(\C#N)c2nc3ccccc3[nH]2)cc(Cl)c1OCc1ccccc1Cl`, for which the Potency entry was “inactive”. Take `COc1ccc(Oc2ncc3nc(-c4ccc(Cl)cc4)c(=O)n(CCC#N)c3n2)cc1`: the Potency result is “inactive”.

In the case of `Cc1c(NC(=O)c2ccc(-c3ccccc3)cc2)cccc1C(=O)O`, the Potency is 5.01 µM (active). `c1ccc(-c2nc3ccccn3c2-c2ccccc2)cc1`: the Potency result is “inactive”. `CC(=O)c1ccc(-c2cc([C@H]3[C@H]4C=CC[C@@H](C)[C@@H]4C(=O)N3Cc3ccccc3)ccc2F)cc1`: the Potency result was “inactive”. As to `CCOc1ccc(C(=O)Nc2ccc3nc(SCC(=O)N(C)c4ccccc4)sc3c2)cc1`, the Potency entry is “inactive”. Regarding `CCc1ccc(S(=O)(=O)N/N=C\c2ccc3c(c2)OCO3)cc1`, the Potency result is “inactive”.
